The supplement of paper PMC10477191
± gives the standard deviation of the averaged measurements.

test system: Drosophila virilis antennal basiconic sensillum AB10; test: odor-evoked OSN spike response (post minus pre-stimulus); higher = stronger neuronal excitation; conditions: odor dilution: 10^-4
Procedure: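 Single sensillum recordings from antennal basiconic sensilla of D. virilis. A 500 ms pulse of odorant (10^-4 in mineral oil or DMSO) was delivered; the response is the change in spike frequency between the 1 s pre- and post-stimulus windows (spikes/s).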

Structure (SMILES) | odor-evoked OSN spike response
CC(=O)C(C)O (stereo not drawn) [acetoin] | 143 ± 43 spikes/s
CC(=O)OC/C=C(\C)CCC=C(C)C [geranyl acetate] | 134 ± 24 spikes/s
CCOC(=O)CC(C)O (stereo not drawn) [Ethyl-3-hydroxybutyrate] | 99.4 ± 35 spikes/s
